Data published in the supplement of paper PMC13172266.
Where a name gives a salt, the structure may show the parent alone.

Columns and labels:
Experiment in all cases: cell proliferation relative to vehicle (% of vehicle); higher = less growth inhibition
Settings in all cases: 72 h
[1] = system: U2932 TK216-resistant clone 2
Procedure, shortened: (§1)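 Parental U2932 cells (ABC-DLBCL) and two clones made resistant to an ETS-targeting agent by almost a year of repeated exposure were treated for 72 h with 348 targeted inhibitors at 500 nM or 50 nM. MTT was then applied for 4 h, the reaction was stopped with 25% SDS, and absorbance was measured on a Cytation 3. Values express proliferation as percent of proliferating cells compared with DMSO vehicle.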

[2] = system: U2932 TK216-resistant clone 3
Procedure, shortened: as §1

U2932 parental = system: U2932 parental
Procedure, shortened: as §1

Row | SMILES | cell proliferation ([1]; 50 nM) | cell proliferation ([1]; 500 nM) | cell proliferation ([2]; 50 nM) | cell proliferation ([2]; 500 nM) | cell proliferation (U2932 parental; 50 nM) | cell proliferation (U2932 parental; 500 nM)
1 | CN(CCOc1ccc(CC2SC(=O)NC2=O)cc1)c1ccccn1 (configuration not stated) [Rosiglitazone] | 100 | 101 | 98.8 | 104 | 94 | 95.2
2 | NC(=O)c1ccc(N(C(N)=O)c2c(F)cccc2F)nc1-c1ccc(F)cc1F | 106 | 100 | 108 | 99.3 | 99.3 | 98.7
3 | CC(=O)c1c(C)c2cnc(Nc3ccc(N4CCNCC4)cn3)nc2n(C2CCCC2)c1=O | 93.7 | 85.1 | 97.3 | 92.5 | 87.6 | 88.8
4 | CCn1c2ccccc2c2cc(Nc3ccnc(NCCCN4CCOCC4)n3)ccc21 | 85.4 | 91 | 74.8 | 88.1 | 83.6 | 91.7
5 | C[C@]1(c2nc3c(C(N)=O)cccc3[nH]2)CCCN1 [Veliparib (ABT-888)] | 90.3 | 91.5 | 98.8 | 80.8 | 87 | 96.6
6 | Cn1cnc2c(F)c(Nc3ccc(Br)cc3Cl)c(C(=O)NOCCO)cc21 [Selumetinib (AZD6244)] | 106 | 95.8 | 97 | 90.1 | 99.3 | 101
7 | CCNC(=O)c1noc(-c2cc(C(C)C)c(O)cc2O)c1-c1ccc(CN2CCOCC2)cc1 | 4.68 | 4.69 | 21.4 | 21.1 | 3.32 | 3.9
8 | CN(C)Cc1c(C(=O)NCCOc2ccc(C(=O)NO)cc2)oc2ccccc12 | 99.6 | 40.3 | 91.6 | 47.6 | 81.5 | 32.6
9 | CCCCCCCCCCCCCCCCCCOP(=O)([O-])OC1CC[N+](C)(C)CC1 [Perifosine (KRX-0401)] | 98.7 | 93.4 | 113 | 110 | 96.7 | 102
10 | Nc1ccc(C(=O)Nc2cccc(-c3nc(N4CCOCC4)c4oc5ncccc5c4n3)c2)cn1 | 98.7 | 104 | 102 | 104 | 102 | 103
11 | CCC(C)(C)C(=O)O[C@H]1C[C@@H](C)C=C2C=C[C@H](C)[C@H](CC[C@@H]3C[C@@H](O)CC(=O)O3)[C@H]21 [Simvastatin] | 91.4 | 88.7 | 98.4 | 89.1 | 90.5 | 87.4
12 | C=CCNC1=C2C[C@@H](C)C[C@H](OC)[C@H](O)[C@@H](C)/C=C(\C)[C@H](OC(N)=O)[C@@H](OC)/C=C\C=C(/C)C(=O)NC(=CC1=O)C2=O [17-AAG (Tanespimycin)] | 103 | 115 | 105 | 114 | 96.7 | 107
13 | Cn1cc(-c2ccc3c(c2)CCN3C(=O)Cc2cccc(C(F)(F)F)c2)c2c(N)ncnc21 | 105 | 102 | 108 | 121 | 101 | 105
14 | Cc1[nH]c2ccccc2c1CCNCc1ccc(/C=C/C(=O)NO)cc1 [Panobinostat (LBH589)] | 14.9 | 4.33 | 12.9 | 11.5 | 9.5 | 0.518
15 | CCCS(=O)(=O)Nc1ccc(F)c(C(=O)c2c[nH]c3ncc(-c4ccc(Cl)cc4)cc23)c1F [Vemurafenib (PLX4032, RG7204)] | 106 | 110 | 101 | 108 | 101 | 100
16 | O=c1[nH]c(=O)n([C@H]2C[C@H](O)[C@@H](CO)O2)cc1F [Floxuridine] | 60.3 | 37.4 | 95.2 | 72.5 | 73.1 | 34.2
17 | NC(=O)c1cccc2cn(-c3ccc([C@@H]4CCCNC4)cc3)nc12 [MK-4827(Niraparib) tosylate] | 103 | 91.7 | 109 | 103 | 92.5 | 97.1
